# Results reported in paper doi:10.1101/2025.08.08.669391.
# Experiments:
# Test in all cases: cross-linking mass spectrometry
# Settings in all cases: DSSO, not determined
# AIF1L = AIF1L (UniProt Q9BQI0)
# B4GALNT4 = B4GALNT4 (UniProt Q76KP1)
# CCT2 = CCT2 (UniProt P78371)
# CCT4 = CCT4 (UniProt P50991)
# MEPE = MEPE (UniProt Q9NQ76)
# SF3B1 = SF3B1 (UniProt O75533)
# SMC4 = SMC4 (UniProt Q9NTJ3)
# SNU13 = SNU13 (UniProt P55769)
# TPPP3 = TPPP3 (UniProt Q9BW30)
# TRIM28 = TRIM28 (UniProt Q13263)
# UniProt Q13263, sequence (Q13263 whole entry): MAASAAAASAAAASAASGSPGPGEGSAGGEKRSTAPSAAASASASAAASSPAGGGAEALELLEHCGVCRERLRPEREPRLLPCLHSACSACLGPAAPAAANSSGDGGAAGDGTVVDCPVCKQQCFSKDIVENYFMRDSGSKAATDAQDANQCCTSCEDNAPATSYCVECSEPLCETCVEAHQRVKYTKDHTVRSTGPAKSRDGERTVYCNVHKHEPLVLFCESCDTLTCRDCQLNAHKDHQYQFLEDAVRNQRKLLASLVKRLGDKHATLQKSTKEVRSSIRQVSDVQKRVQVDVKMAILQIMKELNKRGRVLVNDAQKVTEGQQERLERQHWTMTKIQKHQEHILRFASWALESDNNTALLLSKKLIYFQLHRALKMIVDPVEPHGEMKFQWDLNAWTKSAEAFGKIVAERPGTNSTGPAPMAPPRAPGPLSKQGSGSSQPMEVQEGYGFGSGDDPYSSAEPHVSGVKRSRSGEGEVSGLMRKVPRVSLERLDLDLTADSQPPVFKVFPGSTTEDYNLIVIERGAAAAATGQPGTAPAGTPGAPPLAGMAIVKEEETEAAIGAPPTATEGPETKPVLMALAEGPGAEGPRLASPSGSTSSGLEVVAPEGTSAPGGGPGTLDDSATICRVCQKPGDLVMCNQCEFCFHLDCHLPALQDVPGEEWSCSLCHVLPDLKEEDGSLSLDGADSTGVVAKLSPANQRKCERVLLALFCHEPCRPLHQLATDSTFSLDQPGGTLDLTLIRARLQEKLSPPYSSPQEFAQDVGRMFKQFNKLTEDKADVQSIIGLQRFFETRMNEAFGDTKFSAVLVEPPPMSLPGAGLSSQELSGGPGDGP
# XRCC5 = XRCC5 (UniProt P13010)
# UniProt P13010, sequence (P13010 whole entry): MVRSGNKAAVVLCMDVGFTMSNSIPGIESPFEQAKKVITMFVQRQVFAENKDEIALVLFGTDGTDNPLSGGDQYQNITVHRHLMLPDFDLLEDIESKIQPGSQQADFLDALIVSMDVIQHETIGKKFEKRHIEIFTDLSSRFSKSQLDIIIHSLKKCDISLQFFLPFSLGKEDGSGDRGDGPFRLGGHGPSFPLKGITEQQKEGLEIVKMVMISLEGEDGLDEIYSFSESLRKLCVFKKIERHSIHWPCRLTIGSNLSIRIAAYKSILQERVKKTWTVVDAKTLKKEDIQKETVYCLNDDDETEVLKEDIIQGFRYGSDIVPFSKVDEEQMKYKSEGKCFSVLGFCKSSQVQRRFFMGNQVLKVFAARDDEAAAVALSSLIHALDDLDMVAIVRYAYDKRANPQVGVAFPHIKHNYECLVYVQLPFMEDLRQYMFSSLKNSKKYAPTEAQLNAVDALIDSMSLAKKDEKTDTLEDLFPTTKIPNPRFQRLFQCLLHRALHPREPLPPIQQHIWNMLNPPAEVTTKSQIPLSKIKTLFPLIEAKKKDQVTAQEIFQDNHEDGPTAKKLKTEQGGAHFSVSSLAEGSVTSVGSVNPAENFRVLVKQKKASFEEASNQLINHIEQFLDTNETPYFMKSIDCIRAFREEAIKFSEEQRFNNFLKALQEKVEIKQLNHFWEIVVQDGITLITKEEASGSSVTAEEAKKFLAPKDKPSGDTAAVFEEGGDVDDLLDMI
# UniProt Q9BW30, sequence (Q9BW30 whole entry): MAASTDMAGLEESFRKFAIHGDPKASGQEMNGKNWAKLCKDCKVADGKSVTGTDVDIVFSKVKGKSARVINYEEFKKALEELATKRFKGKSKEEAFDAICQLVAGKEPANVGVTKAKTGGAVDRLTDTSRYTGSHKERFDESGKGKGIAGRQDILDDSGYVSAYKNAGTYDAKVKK
# UniProt P78371, sequence (P78371 whole entry): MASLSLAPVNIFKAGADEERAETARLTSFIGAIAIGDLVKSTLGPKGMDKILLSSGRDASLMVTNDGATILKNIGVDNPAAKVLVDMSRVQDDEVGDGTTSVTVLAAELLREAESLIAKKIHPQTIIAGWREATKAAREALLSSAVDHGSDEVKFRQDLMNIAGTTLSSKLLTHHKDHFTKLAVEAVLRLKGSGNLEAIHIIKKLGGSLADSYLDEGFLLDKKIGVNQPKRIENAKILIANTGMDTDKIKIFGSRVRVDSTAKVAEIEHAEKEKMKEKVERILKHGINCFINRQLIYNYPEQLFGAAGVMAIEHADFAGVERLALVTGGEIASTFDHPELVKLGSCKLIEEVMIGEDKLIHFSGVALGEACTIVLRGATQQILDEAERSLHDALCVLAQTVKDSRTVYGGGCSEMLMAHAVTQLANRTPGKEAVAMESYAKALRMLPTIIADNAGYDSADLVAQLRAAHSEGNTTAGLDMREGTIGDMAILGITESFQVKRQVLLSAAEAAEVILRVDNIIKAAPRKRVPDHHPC
# UniProt Q9NTJ3, sequence (Q9NTJ3 whole entry): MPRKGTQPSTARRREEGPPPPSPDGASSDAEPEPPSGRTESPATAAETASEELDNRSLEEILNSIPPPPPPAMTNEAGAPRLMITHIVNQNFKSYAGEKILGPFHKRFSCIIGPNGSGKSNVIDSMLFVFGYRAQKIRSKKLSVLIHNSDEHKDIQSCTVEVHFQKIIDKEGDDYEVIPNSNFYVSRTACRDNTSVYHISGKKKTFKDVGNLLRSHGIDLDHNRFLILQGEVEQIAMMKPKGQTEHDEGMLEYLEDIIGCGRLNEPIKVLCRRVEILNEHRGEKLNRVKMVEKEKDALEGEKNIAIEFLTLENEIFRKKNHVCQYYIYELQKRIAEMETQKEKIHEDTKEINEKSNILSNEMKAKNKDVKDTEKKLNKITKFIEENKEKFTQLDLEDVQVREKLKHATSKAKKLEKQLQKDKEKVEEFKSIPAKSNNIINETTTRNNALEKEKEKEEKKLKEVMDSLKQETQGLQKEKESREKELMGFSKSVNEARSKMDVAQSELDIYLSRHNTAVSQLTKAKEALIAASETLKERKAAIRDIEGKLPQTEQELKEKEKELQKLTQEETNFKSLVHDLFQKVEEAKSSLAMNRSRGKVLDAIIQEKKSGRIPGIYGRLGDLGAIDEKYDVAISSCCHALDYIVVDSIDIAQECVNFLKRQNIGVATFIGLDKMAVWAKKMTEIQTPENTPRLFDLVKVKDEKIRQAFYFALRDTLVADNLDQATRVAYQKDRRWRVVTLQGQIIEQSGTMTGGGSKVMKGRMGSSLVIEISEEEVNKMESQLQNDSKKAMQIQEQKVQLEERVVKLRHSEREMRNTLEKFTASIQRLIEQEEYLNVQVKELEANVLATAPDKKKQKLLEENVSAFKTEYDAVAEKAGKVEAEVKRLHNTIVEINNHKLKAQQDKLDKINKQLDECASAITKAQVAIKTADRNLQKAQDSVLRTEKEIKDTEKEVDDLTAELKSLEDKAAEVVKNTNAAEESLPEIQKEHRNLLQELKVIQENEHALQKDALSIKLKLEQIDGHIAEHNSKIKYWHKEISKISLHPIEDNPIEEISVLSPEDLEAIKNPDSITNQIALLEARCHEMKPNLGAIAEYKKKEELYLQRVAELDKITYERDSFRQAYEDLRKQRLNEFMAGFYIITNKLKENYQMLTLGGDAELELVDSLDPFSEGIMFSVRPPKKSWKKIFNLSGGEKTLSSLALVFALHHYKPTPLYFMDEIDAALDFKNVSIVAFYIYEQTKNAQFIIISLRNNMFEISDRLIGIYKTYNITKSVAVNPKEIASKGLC
# EPHX2, sequence (P34913 whole entry): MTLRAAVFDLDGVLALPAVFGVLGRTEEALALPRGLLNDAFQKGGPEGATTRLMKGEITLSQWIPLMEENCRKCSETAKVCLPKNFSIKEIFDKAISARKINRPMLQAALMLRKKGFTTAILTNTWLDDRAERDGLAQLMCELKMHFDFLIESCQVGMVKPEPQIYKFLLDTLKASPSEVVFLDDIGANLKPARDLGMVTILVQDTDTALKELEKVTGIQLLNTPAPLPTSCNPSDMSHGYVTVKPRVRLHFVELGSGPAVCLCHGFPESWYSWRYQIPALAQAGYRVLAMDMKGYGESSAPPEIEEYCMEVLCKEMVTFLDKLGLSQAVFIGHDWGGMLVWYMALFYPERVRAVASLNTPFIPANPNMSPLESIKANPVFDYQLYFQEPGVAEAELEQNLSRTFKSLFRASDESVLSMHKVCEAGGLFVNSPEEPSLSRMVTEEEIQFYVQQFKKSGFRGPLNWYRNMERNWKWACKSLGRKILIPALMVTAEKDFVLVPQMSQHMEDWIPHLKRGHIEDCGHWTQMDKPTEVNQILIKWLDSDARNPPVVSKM
# TCP1, sequence (P17987 whole entry): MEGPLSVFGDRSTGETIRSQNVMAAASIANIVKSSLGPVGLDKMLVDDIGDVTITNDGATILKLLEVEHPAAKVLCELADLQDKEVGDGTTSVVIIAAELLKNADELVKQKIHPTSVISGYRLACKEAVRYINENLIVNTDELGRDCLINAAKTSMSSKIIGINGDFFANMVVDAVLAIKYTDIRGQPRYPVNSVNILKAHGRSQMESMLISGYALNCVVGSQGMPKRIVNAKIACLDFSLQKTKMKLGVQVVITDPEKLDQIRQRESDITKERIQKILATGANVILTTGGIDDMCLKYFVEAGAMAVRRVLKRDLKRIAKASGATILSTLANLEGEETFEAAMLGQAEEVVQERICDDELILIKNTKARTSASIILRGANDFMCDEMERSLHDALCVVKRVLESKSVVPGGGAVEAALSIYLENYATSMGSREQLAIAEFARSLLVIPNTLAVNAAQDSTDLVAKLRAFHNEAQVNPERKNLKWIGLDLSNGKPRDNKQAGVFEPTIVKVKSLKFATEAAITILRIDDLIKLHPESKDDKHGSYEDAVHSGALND
# UniProt P55769, sequence (P55769 whole entry): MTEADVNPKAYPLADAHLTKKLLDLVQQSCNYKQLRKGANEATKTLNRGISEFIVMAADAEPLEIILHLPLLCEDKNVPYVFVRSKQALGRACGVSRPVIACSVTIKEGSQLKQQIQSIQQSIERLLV
# UniProt Q9BQI0, sequence (Q9BQI0 whole entry): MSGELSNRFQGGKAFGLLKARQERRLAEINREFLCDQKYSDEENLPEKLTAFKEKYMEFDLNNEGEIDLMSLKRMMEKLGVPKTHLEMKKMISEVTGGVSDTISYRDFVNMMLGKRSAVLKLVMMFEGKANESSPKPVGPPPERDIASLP
substance,measurement,setting,value
"CLEC4F, Q8N1N0",cross-linked residues,AIF1L,K474 - K129
"EPRS1, P07814",cross-linked residues,B4GALNT4,K300 - K232
"CCT4, P50991",cross-linked residues,CCT2,K21 - K522
"TCP1, P17987",cross-linked residues,CCT4,K126 - K55
"EPHX2, P34913",cross-linked residues,MEPE,K55 - K369
"HTATSF1, O43719",cross-linked residues,SF3B1,K297 - K333
"SMC2, O95347",cross-linked residues,SMC4,K580 - K731
"NOP56, O00567",cross-linked residues,SNU13,K396 - K86
"VIM, P08670",cross-linked residues,TPPP3,K223 - K48
"BCL9, O00512",cross-linked residues,TRIM28,K1244 - K289
"XRCC6, P12956",cross-linked residues,XRCC5,K317 - K282
